Source: PubChem BioAssay
“And” between values parts separate entries of the source, which are not always exact repeats. Identical values can stand only once. More than one record can exist for a structure, and the calls need not agree. The source made the active and inactive calls. Unless noted, no rule for the calls is given here.

Key:
[1] = kinase inhibitors against Plasmodium liver-stage infection, cell-based, known kinase inhibitor set, luminescence, hepatoma host viability (AID 624392); conditions: Plasmodium liver stage in hepatoma cells, luciferase luminescence, concentration not given here; liver cell % of control: measured here: host liver cell viability; parasite % of control: stronger effect = lower value;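 also: infected cells incubated roughly two days before readout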
[2] = modulators of glucocorticoid suppression of NF-kB, cell-based, luciferase, IL-1B stimulus, dexamethasone (AID 624486); conditions: NF-kB luciferase reporter, IL-1B + dexamethasone, luminescence; percent of negative control (+Dex): actives lie on both sides, concentration not given here; z-score: measured here: IL-1B alone, no Dex;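 as to percent of negative control (+Dex): 100% = mean signal of vehicle control wells on the plate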
[3] = kinase inhibitors altering Pseudomonas killing of worms, whole organism (AID 651566);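 also: tested at 14 µM; sign flipped so higher z means a lower ratio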; conditions: C. elegans killed by P. aeruginosa, survival ratio
[4] = activators of macrophage pro-inflammatory response, cell-based, murine, luminescence (AID 652131); conditions: murine macrophage pro-inflammatory reporter, stronger effect = higher value
[5] = biological target: Cellular tumor antigen p53 (Homo sapiens) (UniProt P04637); assay: kinase inhibitors altering GFP-p53 stability in HPV16-positive cells, imaging, known kinase inhibitor set, EGFP/DsRed ratio (AID 1053116); conditions: stronger effect = higher value; EGFP object count: measured here: GFP-p53 positive objects count;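 also: cells exposed to compounds for 24 h at 37 °C before reading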
Sequence of Cellular tumor antigen p53 (Homo sapiens) (P04637 whole entry, looked up): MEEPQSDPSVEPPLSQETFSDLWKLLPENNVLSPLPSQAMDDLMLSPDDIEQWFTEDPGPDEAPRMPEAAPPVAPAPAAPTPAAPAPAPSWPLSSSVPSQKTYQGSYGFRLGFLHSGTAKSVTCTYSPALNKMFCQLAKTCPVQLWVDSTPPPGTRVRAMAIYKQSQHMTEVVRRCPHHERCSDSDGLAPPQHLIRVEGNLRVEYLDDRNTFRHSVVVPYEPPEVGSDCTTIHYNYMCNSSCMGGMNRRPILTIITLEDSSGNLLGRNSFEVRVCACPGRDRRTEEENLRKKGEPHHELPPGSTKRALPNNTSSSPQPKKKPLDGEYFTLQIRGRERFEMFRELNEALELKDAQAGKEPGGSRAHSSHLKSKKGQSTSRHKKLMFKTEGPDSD

[6] = IRF3 reporter activation in THP-1 macrophages, cell-based, PMA-stimulated THP-1, luminescence (AID 1053176); conditions: PMA-differentiated THP-1, IRF3 reporter luminescence; stronger effect = higher value
[7] = survival rescue of mitochondrial mutant cells in low glucose, primary screen, MELAS cybrids, Rieske KO mouse fibroblasts, CellTiter-Glo (AID 1508586;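 active = mean z-score across replicates of 1.96 or higher in either the MELAS or the Rieske mutant cell line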;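 also: z relative to plate mean and SD of compound and empty wells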)
[8] = sensitizers of A549 cells to miR-34 induction, primary screen, imaging, A549 dox-inducible miR-34, nuclei and caspase counts (AID 1347080;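 active = compounds whose cell count with miR-34 switched on is under 0.7 times the count with it off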); conditions: A549 miR-34 inducible, Hoechst nuclei count, 48 h
[9] = viability rescue of complex I mutant cybrids, primary screen, cell-based, galactose medium, ATP luminescence (AID 1645843;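 active = z-score of at least 1.8 in each of two replicates, scored against plate mean and spread of sample wells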;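 also: positive z means more ATP and so rescue of galactose-driven cybrid death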); conditions: complex I mutant cybrid cells, 72 h, stronger effect = higher value
[10] = liver-stage malaria parasite growth inhibition, primary screen, cell-based, HepG2, luciferase luminescence, HepG2 viability (AID 624349; in the data active = parasite load remaining mostly below about 12%, no sharp cut-off; inactive = mostly above about 10%;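 also: 100% = mean of DMSO negative control wells on the same plate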); conditions: P. berghei liver stage in HepG2, luciferase luminescence, concentration not given here; parasite load remaining: stronger effect = lower value; viability: measured here: HepG2 viability without parasites
[11] = MELAS cybrid survival, CellTiter-Glo 48 h, stronger effect = higher value
[12] = Rieske KO mouse fibroblast survival, CellTiter-Glo 72 h

Row | Structure (SMILES) | liver cell % of control [1] | parasite % of control [1] | percent of negative control (+Dex) [2] | z-score [2] | z-score [3] | z-score [4] | EGFP object count [5] | EGFP/DsRed ratio [5] | fraction signal [6] | z-score [7, 11] | z-score [7, 12] | fold change ([8]; stronger effect = lower value, cell number ratio, induced over uninduced) | fold change ([8]; measured here: relative caspase fold change +Dox/-Dox) | cell count ([8]; measured here: total cells with miR-34 induction, stronger effect = lower value) | cell count ([8]; measured here: total cells without miR-34 induction) | z-score [9] | parasite load remaining [10] | viability [10] [%]
1 | CCn1c(-c2nonc2N)nc2c(N3CCCC3)nccc21 | 90.8% | 137% (inactive) | 80.5% (inactive) | -0.655 | -0.89 (inactive) | 1.27 (inactive) | 3 | 0.0699 (inactive) | -0.004 (inactive) | 0.113 (inactive) | -0.0304 |  |  |  |  |  |  | 
2 | Cn1c(-c2nonc2N)nc2cnccc21 | 87.4% | 106% (inactive) | 70.5% (inactive) | -2.13 | -0.36 (inactive) | -0.113 (inactive) | 4.5 | 0.0787 (inactive) | -0.0065 (inactive) | -0.058 (inactive) | -0.308 |  |  |  |  |  |  | 
3 | COc1cc2ncn(-c3cc(OCc4ccccc4C(F)(F)F)c(C(=O)N(C)C)s3)c2cc1OC | 104% | 116% (inactive) | 89.5% (inactive) | -0.475 | 0.535 (inactive) | 0 (inactive) | 8.5 | 0.396 (inactive) | -0.002 (inactive) | 0.0168 (inactive) | -0.0859 |  |  |  |  |  |  | 
4 | N#Cc1c(NC(=O)c2ccccc2F)sc2c1CCCC2 | 160% | 60.7% (inactive) | 282% (active) | 14.4 | 0.24 (inactive) | 2.53 (inactive) | 0 | 0 (inactive) | -0.0035 (inactive) | 0.104 (inactive) and 0.195 (inactive) | -0.249 and 0.00256 | 0.993 (inactive) | 0.12 | 5190 | 5220 | 0.305 (inactive) |  | 
5 | Nc1nccc(C#Cc2cncnc2Nc2ccc(OCc3cccc(F)c3)c(Cl)c2)n1 | 107% | 81.2% (inactive) | 83.5% (inactive) | -0.655 | 0.82 (inactive) | -1.19 (inactive) | 313 | 1.99 (active) | -0.0105 (inactive) | -0.936 (inactive) | 0.011 |  |  |  |  |  |  | 
6 | Nc1nccc(-c2c(-c3ccc(F)cc3)ncn2C2CCNCC2)n1 | 79.4% and 93.7% | 77.2% (inactive) and 61.2% (inactive) | 136% (inactive) and 118% (inactive) | 1.59 and 1.56 | -0.995 (inactive) and 0.19 (inactive) | 15.2 (active) and 4.36 (inactive) | 12.5 and 3 | 0.0782 (inactive) and 0.0295 (inactive) | 0.0105 (inactive) and -0.008 (inactive) | -0.885 (inactive) and -0.815 (inactive) | 0.00861 and -0.488 |  |  |  |  |  | 50.2% (inactive) | 61.1
